# Measurements published in the supplement of paper PMC10105736.
# Unmarked numbers belong to inactive results.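 Rule for the calls: active = MAPPIT score above the 99th percentile of random reference set scores in the same batch; inactive = at or below it.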
# B1: Psc (protein)
# chain: MMTPESKAIQPAAATTKQTAEATATTTMAHTQQKSQLSTLAKTTTTTATNKAAKSVVSNANSSGNNSSKKLALSQSQKTTTTTTPPTTTTTTTAAAAAEATTNADKMQKQQQLKQQLFAACSIKVKSENTLATTANAALAAATTTTTTATPALATGKAAKTILENGIKKESTPPAVESVEASSSSSSSSSSSSSSSSSWPTTRRATSEDASSNGGASADEEKSEEDPTAAVAASSTATTTSDLATTSRPRPVLLTAVNPHIICHLCQGYLINATTIVECLHSFCHSCLINHLRKERFCPRCEMVINNAKPNIKSDTTLQAIVYKLVPGLYERELMRKRAFYKDRPEEAALATPEQRGDDTEHLIFSPSDDMSLSLEYAELGELKTDSEPELVDTLRPRYLQCPAMCRVSHLKKFVYDKFEIDAQRFSIDIMYKVKTIVLLDYYTLMDIAYIYTWKRDAPMRFYYRVYESPQPLVKPAPRRVLPLKLEKQERENQEQQLAVEVASSKVEPVSLPEDQKAEASIKVEEQESTREIVKEVIKDVAATPPTETLKLVINRNMLDKREKSHSPQMSSKSSSKSSPCTPVSSPSEPNIKLKIDLSKQNSVTIIDMSDPERREIVKPLKPEKESRSKKKDKDGSPKSSSSSSSSSSGERKRKSPSPLTVPPLTIRTERIMSPSGVSTLSPRVTSGAFSEDPKSEFLKSFALKPIKVKVESPERTLNNRAITPPSPSVQQSASPKSKGNNLDDSILMKPPSCMPPKSIASSKRKSKEPVKAVSKKQKLSPPLPTVDFKIRLPVTNGNSSGTASPKIEKPLMPPPAKPPMLAPRKLQPSAQFAPPPSPIHHHAGVQMSAPGNRTPIAKRYQPILPKASRPNPFANIPNDVNRLLKDAGTEIKSIGGGSVENNSNAAQKPHLYGPKGESKMGPPALPATTPSQGNKNVGKQAGNLPMSAPPNKGNSSNNYLNLALFNSSKCKGKEAPPGCRTPMYTPNSPIYSPSSPQYVPSYNIPTMPTYKYTPKPTPNSGSGNGGSGSYLQNMLGGGNGGSLGGLFPSPPTKSDQNTNPAQGGGGSSSATQSGGNNGIVNNNIYMPNEDAPEKQQVKVKSLLNSCNINIPSSLSITISRDNGDSSSPNNGQHPKHKSPVNNYIEIVKLPDQPQDQVQAAKEAQKRQSPPAAVPGHLAAKLPPPPPSKAIPSPQHLVSRMTPPQLPKVATPPPPSSPRVITPPKTSPPANAAKVTPLKPVLTPTQVDKKTPSPEKRTAAQMGSHSPTASENKSPKGGPAGVANSTGGAQNGDPAAKKFRPILPRQNGMPELAPKLPTLAPFVGFNPLQNPAAGKKVPPSKKSPNAGAAAHQSGQQKLVNGGQSQPAQQKTSPPAQKNQQQVKKVSKNPTPPPPSLPAVGKMMPHPVMHSQNAPLSIASSASAAAVASGQLDLSNFLKENLRRVHAAQAAQAAQVAAAANQSNMMYNLAQMGHMTPAMYNYQQAYFREQLSRMQRVGNEVFNDYLQKLKTAAATGGGGPVEGELKPMLPTVTLPSPGATPPAASPKTSPLPAGKLTAAATAPQTKGNSSSGAANARQQTAATGNNGATVPAASLPPATKSK
# B2: ref(2)P (protein)
# chain: MPEKLLKITYQGAGPQKKINAYLRMPSQNYTILRREIELYLFQERQLPKCDVRTFWIDADKDEIEIVNQNDYEIFLAKCESNMHVQVAPLAPVEEPKATKQEGSSANAEAPSVDDPSNFTIHDAVECDGCGLAPLIGFRYKCVQCSNYDLCQKCELAHKHPEHLMLRMPTNNGPGMVDAWFTGPGLGRRSGRRSRGHCPFQETNQADPAGEPARDSRRERRQARRHAGVLTQFVEMMTNLPLNTTTATAPAEPQKPKAAEQTESPPQAEPTVTAEKAAESEAKPTEPKKVNTDQSVPRTEDPVTTPRSTQPTTPVINLDNISQIVPPEYMSAGIEILNNFSEMFSKIIDTTEGGDSGIFAPSTTPSAENKKPEEQGQSSGQSGASSANQSAVPSAAPSANQSNVPSANQSATPSISGSIPDAQLETEPLNPKPSETTTETEQERRRSDSLDPEWQLIDNAYSANNSNLINLDTTNPTAAPQEPVRDFGQLGELLRQHMNEEARVEQASANTQTAQVDTVSTSTSTTSVTTNSVGTSPAAPDDKRTVPVYHTDESINKSIHAMMAMGFSNEGAWLTQLLESVQGNISAALDVMNVSQNRN
# B3: Pdhb (protein)
# chain: MLRTRLIQAASSAQRAFSTSQKALAAKQMTVRDALNSALDDELARDDRVFILGEEVAQYDGAYKVSRGLWKKYGDKRVIDTPITEMGFAGIAVGAAMAGLRPVCEFMTWNFSMQAIDHIINSAAKTFYMSAGAVNVPIVFRGPNGAASGVAAQHSQCFAAWYAHCPGLKVLSPYDAEDARGLLKSAIRDPDPVVFLENELVYGTAFPVADNVADKDFLVPIGKAKVMRPGKDITLVAHSKAVETSLLAAAELAKKGIEAEVINLRSIRPLDTATIFASVRKTHHLVTVENGWPQHGVGAEICARIMEDQTFFELDAPVWRCAGVDVPMPYAKTLEAHALPRVQDLVEATLKVLGGKVGKAAAANK
# B4: Cpsf6 (protein)
# chain: MADVVLDLYAEDLDKDFAGQAQDEFGGDGVDLYDDIGGPTESAASGGGGGGTPSADGAAGPGSGEPGERNSGGPNGVYHQSSGSLTPTMNRRYQLYVGNLTWWTTDQDIANSLRDIGVSDLQEVKFFENRANGQSKGFSVISLGSESSLRAVLDQLPKKEMHGQAPVVTYPSKQALTQFESLQKTRPVPPPQQNGPPRGPAPPSMGGGPMPTGHPGGPQGGGPPGHPPRGMNSIMQPGQYRPQHMSQVPQVGGPNSGPPRMQPPMHPQGGLMGNQQPPPRYPSAQGQWPGQRPGGPRPGPPNGPPQRPMFQGGPMGMPVRGPAGPDWRRPPMHGGFPPQGPPRGLPPAPGPGGPHGAPAPHVNPAFFNQPGGPAQHPGMGGPPHGAPGPQPGMNMPPQQGMNMTPQHGPPPQFAQHGPRGPWPPPQGKPPGPFPDPQQMGPQLTEVEFEEVMSRNRTVSSSAIARAVSDAAAGEYSSAIETLVTAISLIKQSKVAHDERCKILISSLQDTLHGIEAKSYNRRERSRSRERSHRSRQRRERSTSRYRERSRERERDRDRERERDGGSYRERSRSRERERQAPDHYRDDSRSVRPRKSPEPVVAEAAEAPSSKRYYEDRERYRSSDRERRDRDRDRDRERERDRDRREEHRSRH
# B5: hig (protein)
# chain: MWSRQRMRHKPLWALISLTVLLLVLDKSNANTEPVETSTTSEPDASPGCRAPDVRFTIVKPEATTEQPLAKFETTQIYLPEDFTTADVEFVDSVPRHPNENHAAVINPYSLDLGDDHLHVGDAAASLVGDDDLGDEDEDHHGDPEDKRLNANRKQGKRRRAGSGRRRRIENENGQTGRGRGSRYKRHAILHDTEASPETDRWAGSKLAAEGDVYYVHIADILKSREPNRELKSKLHKLKMKARLNKCLAEGGKEKCTRLLKKKPKKKVVEKEQTLKKEKKFPKEEQSKEKVPENGQTPKEDELELDHPETAAAHHRRRGDSHAAELDQRDRSPRWRRRRSTEFKGDLGQLPPESGIGPEPEPLADQDLKDLQQYGNQSSSARVALLWQRVKRKSGKTTGALSRPKGGGDSSSKTTSRKDKGIYDEEAGYTPIHPDDPEFDEEEEEDEEVDILQQFTEVSEIRFPGEIGPMGDRRLCKIRCVKGKWVGPLCATNEEDDNGNVKFQPLYKSCHVNRIPSHLLLSYRNISVTPIPPNRGWRKTRLSKSTLLSNTEINVGWDLPHGHSLQARCQELGIYKLLGESRVLCSNGLWAPRMPSCVPTTVLTNYSEDSAPSIRIKIFNGSHSFEPSGVMAVPPHSTVLMDCMYPRVRGTPEWSWTSWYMQYSTGWSPAQEEKAVRYRLSIKNIENNDSGTFTCTSPRGLTNSIAVVVATSTCPQLTEPLAPLKLRLEGNKLGQRAHYECPEGFRLDGAWNATCLASGNWSSPTPTCHAIQCPRLELDDPHLSLIELNTSAWGRAVFKCQWGFKLTGPAQLDCEPSGVWSGPVPRCKVIQCVMPVAPLNGRIGGTSLSQRRLTVGALVTFSCNDGHSLVGESSIICTENGQWSHSPPFCKSQCPYPGDPPNGLIAPLKFNYDAGDYLSVQCRPGFVQSYEGPPERPKCQPDGRWSGPMPKCKSYEEV
# B6: CG42540 (protein)
# chain: MPDSMMDMEHRDHQLHRQQQQSHHHQPPRLTASTSTFAPPAPAGSQSEERDRDRDRERDHHLHHHQSNNVASSPLPVTASIQLHQQQPQQQQQQQPLTQLQQPQLREREHHQQQQQQQQQMMQQPQQQQQMQQPQQQLPHSHHALMQQSQQQQAIHRAEARRADEEISDKASTCGKLLIFLSVALVIMTLPFSLFVCFKVVQEYERAVIFRLGRLMQGGAKGPGIFFILPCIDSYARVDLRTRTYDVPPQEVLTKDSVTVSVDAVVYYRVSNATVSIANVENAHHSTRLLAQTTLRNTMGTRHLHEILSERMTISGTMQVQLDEATDAWGIKVERVEIKDVRLPVQLQRAMAAEAEAAREARAKVIAAEGEQKASRALREASEVIGDSPAALQLRYLQTLNTISAEKNSTIVFPLPIDLITYFLKTNEATTQQNARAAAAAIGNTPPPLQLAPQQQMGQQQQPQYQQPQQQQQQYQPQQQQQQQQQQPQQQDQLYQQGQQISSAM
# B7: heix (protein)
# chain: MATSSQLLPNGNLSRNGKTKTEDGEEVEAVVGARAAGADAGVALTGRLTGHPSTSGTFMKLKTYLLALRPWSLSASLVPTLLGSALAYRSQWAEEFSLATFFLTAFTVVTVHCAGNVVNTYFDFIKGIDKQKADDRTLVDHILTKDEVVSLGAILYMAGCGGFVLLAVLSPAKMEHLALIYFGGLSSSFLYTGGIGFKYIALGDLVILILFGPISVLFAFMSQTGHLDWTTMGYAIPLALNTEAILHSNNTRDADNDRRAGIVTLAILIGRTASHVLYAMLLFAPYSLFFIFGLKYSLWFLLPLVTLPQAFQIEKRFRNEQTMHLVPRQTAKLNFFFGILYVVACCCAHQLPTFGLRRN
# B8: Pfdn2 (protein)
# chain: MSTESAKPALSQEAIVAQFQQLRNEQRNLVNSLNTLEMDLREHKTVIETLEAADPERKCFRQIGGVLCERTVKEVLPQLVENKDFIAKTIQMVTNDLSKKGSELNKFKEEHNIKIRGEHLVAEGAKGDDAEDKAENRNVLVFN
# B9: Vps25 (protein)
# chain: MAEFQWPWEYTFPPFFTLQPHEETRQQQLKVWTDLFLKYLRHTNRFTLSIGDQNSPLFHNEALKRRLSPELVLAILGELERSGHANPLDKRRQEWQVYWFTLEEYGNMVYDWVQETGQTNTICTLYEIASGENTSHLDFYGVDEAVLLSALRLLEEKGRCELIEMDGSHGVKFF
# Legend:
# Test in all cases: MAPPIT interaction score (arbitrary units); higher = stronger binary interaction signal, active = hit call of the paper
# Pc = conditions: pair source set: Lit-BM-16
# Pbgd = conditions: pair source set: RRS
# ScpX = conditions: MAPPIT configuration: N-N; pair source set: Curagen_high_conf
# Pdha = conditions: pair source set: Lit-BM-16
# Pgd = conditions: MAPPIT configuration: N-N; pair source set: DPIM
# qua = conditions: MAPPIT configuration: N-N; pair source set: DPIM
# Pfdn1 = conditions: MAPPIT configuration: N-N; pair source set: Curagen_high_conf
# Pex3 = conditions: MAPPIT configuration: N-C
# SsRbeta = conditions: MAPPIT configuration: N-C; pair source set: screen_3
# Pex14 = conditions: MAPPIT configuration: N-C; pair source set: screen_3
# Pfdn5 = conditions: pair source set: Lit-BM-16
# Pgam5 = conditions: MAPPIT configuration: N-N; pair source set: DPIM
# 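Note: HEK293T cells with Epo stimulation, STAT-responsive firefly luciferase reporter, fold induction versus unstimulated cells divided by the larger fold induction of two negative controls lacking either bait or prey.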
binder,measurement,setting,value
B1,MAPPIT interaction score,Pc; MAPPIT configuration: N-C,1.11
same,MAPPIT interaction score,Pc; MAPPIT configuration: N-N,-0.137
B2,MAPPIT interaction score,Pbgd; MAPPIT configuration: N-C,-0.0221
same,MAPPIT interaction score,Pbgd; MAPPIT configuration: N-N,0.0139
same,MAPPIT interaction score,ScpX,0.0182
B3,MAPPIT interaction score,Pdha; MAPPIT configuration: N-C,0.121
same,MAPPIT interaction score,Pdha; MAPPIT configuration: N-N,0.456
same,MAPPIT interaction score,Pgd,-0.835
same,MAPPIT interaction score,qua,-0.463
B4,MAPPIT interaction score,Pfdn1,0.767
B5,MAPPIT interaction score,Pex3; pair source set: screen_3,1.39
same,MAPPIT interaction score,SsRbeta,-0.0878
B6,MAPPIT interaction score,Pex14,2.47
B7,MAPPIT interaction score,Pex3; pair source set: screen_4,-0.663
B8,MAPPIT interaction score,Pfdn5; MAPPIT configuration: N-C,2.36
same,MAPPIT interaction score,Pfdn5; MAPPIT configuration: N-N,5.93 (active)
B9,MAPPIT interaction score,Pgam5,2.9 (active)
